{"source": "PubChem BioAssay (Tox21)", "note": "Several values for one entry are separate records, joined by “and”; a condition that tells them apart may be missing. Equal values may be shown once. Results filed as inconclusive are left out. Entries that show only a call come without a potency. Where a structure was tested more than once in an assay, its records may differ in their call. Activity calls are given as the source filed them. Unless noted, calls come from the whole dose curve.", "data": [{"target": "Gonadotropin-releasing hormone receptor (Homo sapiens) (UniProt P30968)", "sequence (P30968 whole entry, looked up)": "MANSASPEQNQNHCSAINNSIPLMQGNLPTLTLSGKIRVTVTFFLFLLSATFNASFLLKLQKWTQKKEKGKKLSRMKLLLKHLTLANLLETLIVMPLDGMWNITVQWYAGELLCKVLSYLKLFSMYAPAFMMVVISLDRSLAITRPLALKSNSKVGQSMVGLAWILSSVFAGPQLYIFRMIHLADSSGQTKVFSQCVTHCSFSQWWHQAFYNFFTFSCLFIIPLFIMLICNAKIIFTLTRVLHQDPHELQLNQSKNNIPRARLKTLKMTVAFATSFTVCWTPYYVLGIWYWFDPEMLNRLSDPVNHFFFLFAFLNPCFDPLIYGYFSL", "assay": "Human gonadotropin-releasing hormone receptor (GnRHR) small molecule agonists, calcium flux assay in GnRHR-HEK293 cells (AID 1920063); note: nearly all actives have a fitted effect of over 35% in size", "details": "calcium flux fluorescence, agonist mode; series mostly up to 57.6 µM; activity change: at the top concentration", "in_short": "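Compounds dissolved in DMSO are pin-transferred onto dye-loaded GnRHR-HEK293 cells, which were seeded 18 h before at 37 C/5% CO2. Calcium signal is read as fluorescence intensity at 1 s intervals for 3 min.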", "values": [{"compound": "Clc1ccc(Cl)c(Cl)c1", "Potency": "inactive"}, {"compound": "COc1ccc(N)cc1", "Potency": "inactive"}, {"compound": "O=C(O)c1ccc(=O)[nH]c1", "activity change": "0.486% [at 26.4 µM, stronger effect = higher value] (inactive)"}, {"compound": "CCCCCCCCCl", "Potency": "inactive"}, {"compound": "OCCCCO", "Potency": "inactive"}]}, {"target": "KiSS-1 receptor (Homo sapiens) (UniProt Q969F8)", "sequence (Q969F8 whole entry, looked up)": "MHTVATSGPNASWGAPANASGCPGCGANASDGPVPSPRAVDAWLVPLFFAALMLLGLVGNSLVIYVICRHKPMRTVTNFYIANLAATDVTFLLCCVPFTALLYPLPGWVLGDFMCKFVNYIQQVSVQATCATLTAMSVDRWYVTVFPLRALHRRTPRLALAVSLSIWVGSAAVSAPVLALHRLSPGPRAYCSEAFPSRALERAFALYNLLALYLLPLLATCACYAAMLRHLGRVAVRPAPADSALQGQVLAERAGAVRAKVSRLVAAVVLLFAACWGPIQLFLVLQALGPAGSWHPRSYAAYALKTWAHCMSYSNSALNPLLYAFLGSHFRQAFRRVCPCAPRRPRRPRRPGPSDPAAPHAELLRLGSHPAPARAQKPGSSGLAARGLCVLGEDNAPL", "assay": "Human kisspeptin (KISS1R) small molecule agonists, calcium flux assay in KISS1R-HEK293 cells (AID 1920064; active = well fitted activation curve with a large enough effect in the repeat runs)", "details": "KISS1R-HEK293, calcium flux fluorescence, agonist; series mostly up to 76.8 µM; activation: at the top concentration", "in_short": "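Cell line: HEK293, stable human KISS1R. Dye loading 1 h at 37 C after 18 h culture. Read: kinetic fluorescence, 480/540 nm, 3 min at 1 s intervals.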", "values": [{"compound": "Cc1ncc(CNC(=O)N(CCCl)N=O)c(N)n1", "activation": "5.3% [at 35.3 µM] (inactive)"}, {"compound": "O=C(O)COc1cc(Cl)c(Cl)cc1Cl", "Potency": "inactive"}, {"compound": "Clc1ccc(Cl)c(Cl)c1", "Potency": "inactive"}, {"compound": "CCOC(=O)CC(SP(=O)(OC)OC)C(=O)OCC", "note": "(configuration not stated)", "Potency": "inactive"}, {"compound": "COc1ccc(N)cc1", "Potency": "inactive"}, {"compound": "O=C(O)c1ccc(=O)[nH]c1", "activation": "-0.47% [at 35.3 µM] (inactive)"}, {"compound": "CNC(=O)N(C)c1nnc(C(C)(C)C)s1", "Potency": "inactive"}, {"compound": "COc1cc(N)c(Cl)cc1C(=O)NC1CN2CCC1CC2", "note": "(configuration not stated)", "activation": "0.512% [at 35.3 µM] (inactive)"}, {"compound": "CCCCCCCCCl", "Potency": "inactive"}, {"compound": "NC(=S)c1c(Cl)cccc1Cl", "activation": "-2.58% (inactive)"}, {"compound": "OCCCCO", "Potency": "inactive"}, {"compound": "CCCCCCCCCCCCCCCCCC(=O)O", "Potency": "inactive"}, {"compound": "O=C(NC(=O)c1c(F)cccc1F)Nc1ccc(Cl)cc1", "Potency": "inactive"}, {"compound": "CC1C=[C-]C=C1.[C-]#[O+].[C-]#[O+].[C-]#[O+].[Mn]", "Potency": "inactive"}, {"compound": "CCOP(=O)(OCC)SCCSCC", "Potency": "inactive"}, {"compound": "CC(C)=C[C@@H]1[C@@H](C(=O)OCc2coc(Cc3ccccc3)c2)C1(C)C", "Potency": "inactive"}, {"compound": "CCCCCCCCCC(CC)c1ccc(S(=O)(=O)O)cc1", "note": "(configuration not stated)", "Potency": "inactive"}, {"compound": "COP(=S)(OC)Oc1cc(Cl)c(Cl)cc1Cl", "Potency": "inactive"}, {"compound": "CC(=O)C(C)(C)C", "activation": "-2.65% (inactive)"}, {"compound": "CCOP(=O)(CN(CCO)CCO)OCC", "activation": "-4% (inactive)"}, {"compound": "c1ccc(Nc2ccc3ccccc3c2)cc1", "Potency": "inactive"}, {"compound": "Nc1ccc(Cl)cc1N", "activation": "-1.75% (inactive)"}, {"compound": "COC(=O)c1ccccc1CS(=O)(=O)NC(=O)Nc1nc(OC)cc(OC)n1", "activation": "-0.0269% (inactive)"}, {"compound": "C1CN2CCN1CC2", "Potency": "inactive"}]}, {"tested_on": "not listed separately", "assay": "G protein-coupled receptor (GPCR) small molecule agonists, calcium flux assay: HEK293 wild type cell line counter screen (AID 1920065); note: potency is the fitted concentration of half-maximal effect", "details": "HEK293 WT calcium flux, fluorescence, agonist mode; series mostly up to 57.6 µM; activation: at the top concentration", "in_short": "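Tox21 10K compounds, 15 concentrations each in triplicate, pin-transferred in DMSO onto dye-loaded cells; kinetic read at 480/540 nm for 3 min, 1 s intervals.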", "values": [{"compound": "Cc1ccc(N)cc1Cl", "Potency": "inactive"}, {"compound": "O=C(O)COc1cc(Cl)c(Cl)cc1Cl", "Potency": "inactive"}, {"compound": "Clc1ccc(Cl)c(Cl)c1", "Potency": "inactive"}, {"compound": "CCOC(=O)CC(SP(=O)(OC)OC)C(=O)OCC", "note": "(configuration not stated)", "Potency": "inactive"}, {"compound": "CCCC[n+]1ccc(C)cc1", "Potency": "inactive and 39 µM (active)"}, {"compound": "CCCCCCCCCCCCCCCCn1cc[n+](C)c1", "Potency": "inactive"}, {"compound": "COc1ccc(N)cc1", "Potency": "inactive"}, {"compound": "O=C(O)c1ccc(=O)[nH]c1", "activation": "-0.212% [at 26.5 µM] (inactive)"}, {"compound": "O=[N+]([O-])c1cc(Cl)c(Cl)c(Cl)c1", "activation": "0.0173% (inactive)"}, {"compound": "c1ccc(NNc2ccccc2)cc1", "Potency": "inactive"}, {"compound": "CCCSC(=O)Cl", "activation": "0.179% (inactive)"}, {"compound": "COCCl", "activation": "0.585% [at 26.5 µM] (inactive)"}, {"compound": "COc1cc(N)c(Cl)cc1C(=O)NC1CN2CCC1CC2", "note": "(configuration not stated)", "activation": "-0.282% [at 26.5 µM] (inactive)"}, {"compound": "CCCCCCCCCl", "Potency": "inactive"}, {"compound": "COc1cc(OC)nc(NC(=O)NS(=O)(=O)c2ncccc2C(=O)N(C)C)n1", "activation": "-0.293% (inactive)"}, {"compound": "NNC(N)=S", "Potency": "inactive"}, {"compound": "OCCCCO", "Potency": "inactive"}, {"compound": "NNC(=O)c1ccccc1", "activation": "0.289% (inactive)"}, {"compound": "CCCCCCCCCCCCCCCCCC(=O)O", "Potency": "inactive"}, {"compound": "O=C(NC(=O)c1c(F)cccc1F)Nc1ccc(Cl)cc1", "Potency": "inactive"}, {"compound": "Nc1ccc(Cl)c(Cl)c1", "Potency": "inactive"}, {"compound": "CCOP(=O)(OCC)OP(=O)(OCC)OCC", "activation": "-0.0202% (inactive)"}, {"compound": "CC1C=[C-]C=C1.[C-]#[O+].[C-]#[O+].[C-]#[O+].[Mn]", "Potency": "inactive"}, {"compound": "CCOP(=O)(OCC)SCCSCC", "Potency": "inactive"}, {"compound": "CCCCCCCCCCCCCCCC[N+](C)(C)C", "Potency": "inactive"}, {"compound": "CC(C)=C[C@@H]1[C@@H](C(=O)OCc2coc(Cc3ccccc3)c2)C1(C)C", "Potency": "inactive"}, {"compound": "CCCCCCCCCC(CC)c1ccc(S(=O)(=O)O)cc1", "note": "(configuration not stated)", "Potency": "inactive"}, {"compound": "COP(=S)(OC)Oc1cc(Cl)c(Cl)cc1Cl", "Potency": "inactive"}, {"compound": "CC(=O)C(C)(C)C", "activation": "0.0288% (inactive)"}, {"compound": "CCOP(=O)(CN(CCO)CCO)OCC", "activation": "0.0132% (inactive)"}, {"compound": "c1ccc(Nc2ccc3ccccc3c2)cc1", "Potency": "inactive"}, {"compound": "Nc1ccc(Cl)cc1N", "Potency": "inactive"}, {"compound": "C1CN2CCN1CC2", "activation": "0.96% (inactive)"}]}, {"tested_on": "not listed separately", "assay": "p53 small molecule agonists, cell-based qHTS assay with human liver microsomes (AID 1963577)", "details": "HCT-116 p53RE-bla with human liver microsomes, ratio, 16 h; series mostly up to 66 µM; activation: at the top concentration", "in_short": "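In this qHTS, p53 response-element beta-lactamase cells receive test compound together with a microsome/NADPH activating system (0.5 mg/mL final each) and are incubated 16 h at 37 C before LiveBLAzer fluorescence detection.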", "values": [{"compound": "Cc1ncc(CNC(=O)N(CCCl)N=O)c(N)n1", "activation": "10.3% [at 30.3 µM] (inactive)"}, {"compound": "Clc1ccc(Cl)c(Cl)c1", "Potency": "inactive"}, {"compound": "CCCCCCCCCCCCCCCCn1cc[n+](C)c1", "Potency": "inactive"}, {"compound": "COc1ccc(N)cc1", "Potency": "inactive"}, {"compound": "O=C(O)c1ccc(=O)[nH]c1", "activation": "-1.7% [at 30.3 µM] (inactive)"}, {"compound": "O=[N+]([O-])c1cc(Cl)c(Cl)c(Cl)c1", "activation": "2.37% (inactive)"}, {"compound": "c1ccc(NNc2ccccc2)cc1", "Potency": "inactive"}, {"compound": "CCCSC(=O)Cl", "activation": "4.04% (inactive)"}, {"compound": "COCCl", "Potency": "inactive"}, {"compound": "OCC(O)CO", "Potency": "inactive"}, {"compound": "O=C1C2CC=CCC2C(=O)N1SC(Cl)(Cl)Cl", "note": "(configuration not stated)", "Potency": "inactive"}, {"compound": "CNC(=O)N(C)c1nnc(C(C)(C)C)s1", "Potency": "inactive"}, {"compound": "CCCCCCCCCl", "Potency": "inactive"}, {"compound": "COc1cc(OC)nc(NC(=O)NS(=O)(=O)c2ncccc2C(=O)N(C)C)n1", "activation": "-3.71% (inactive)"}, {"compound": "NC(=S)c1c(Cl)cccc1Cl", "activation": "-0.722% (inactive)"}, {"compound": "NNC(N)=S", "Potency": "inactive"}, {"compound": "OCCCCO", "activation": "3.26% (inactive)"}, {"compound": "NNC(=O)c1ccccc1", "activation": "-8.45% (inactive)"}, {"compound": "Nc1ccc(Cl)c(Cl)c1", "Potency": "inactive"}, {"compound": "CCOP(=O)(OCC)OP(=O)(OCC)OCC", "activation": "8.12% (inactive)"}, {"compound": "CCOP(=O)(CN(CCO)CCO)OCC", "activation": "8.2% (inactive)"}, {"compound": "c1ccc(Nc2ccc3ccccc3c2)cc1", "Potency": "inactive"}, {"compound": "COC(=O)c1ccccc1CS(=O)(=O)NC(=O)Nc1nc(OC)cc(OC)n1", "activation": "3.61% (inactive)"}]}, {"tested_on": "not listed separately", "assay": "p53 small molecule agonists, cell-based qHTS assay with rat liver microsomes (AID 1963578)", "details": "HCT-116 p53RE-bla, beta-lactamase ratio, 16 h; series mostly up to 66 µM; activation: at the top concentration", "in_short": "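Agonist mode in p53RE-bla reporter cells, with compounds co-incubated 16 h at 37 C alongside 0.5 mg/mL rat liver microsomes and 0.5 mg/mL NADPH (final), followed by a 2 h LiveBLAzer detection step.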", "values": [{"compound": "Cc1ncc(CNC(=O)N(CCCl)N=O)c(N)n1", "activation": "0.0899% [at 30.3 µM] (inactive)"}, {"compound": "Clc1ccc(Cl)c(Cl)c1", "Potency": "inactive"}, {"compound": "CCCCCCCCCCCCCCCCn1cc[n+](C)c1", "Potency": "inactive"}, {"compound": "COc1ccc(N)cc1", "Potency": "inactive"}, {"compound": "O=C(O)c1ccc(=O)[nH]c1", "activation": "0.649% [at 30.3 µM] (inactive)"}, {"compound": "O=[N+]([O-])c1cc(Cl)c(Cl)c(Cl)c1", "activation": "-0.479% (inactive)"}, {"compound": "c1ccc(NNc2ccccc2)cc1", "Potency": "inactive"}, {"compound": "COCCl", "Potency": "inactive"}, {"compound": "OCC(O)CO", "Potency": "inactive"}, {"compound": "O=C1C2CC=CCC2C(=O)N1SC(Cl)(Cl)Cl", "note": "(configuration not stated)", "activation": "-5.05% (inactive)"}, {"compound": "COc1cc(N)c(Cl)cc1C(=O)NC1CN2CCC1CC2", "note": "(configuration not stated)", "activation": "-2.6% [at 30.3 µM] (inactive)"}, {"compound": "CCCCCCCCCl", "Potency": "inactive"}, {"compound": "COc1cc(OC)nc(NC(=O)NS(=O)(=O)c2ncccc2C(=O)N(C)C)n1", "activation": "-1.35% (inactive)"}, {"compound": "NC(=S)c1c(Cl)cccc1Cl", "activation": "-1.34% (inactive)"}, {"compound": "NNC(N)=S", "Potency": "inactive"}, {"compound": "OCCCCO", "Potency": "inactive"}, {"compound": "NNC(=O)c1ccccc1", "activation": "-1.86% (inactive)"}, {"compound": "Nc1ccc(Cl)c(Cl)c1", "Potency": "inactive"}, {"compound": "CCOP(=O)(OCC)OP(=O)(OCC)OCC", "activation": "0.181% (inactive)"}, {"compound": "CC(=O)C(C)(C)C", "activation": "-2.11% (inactive)"}, {"compound": "Nc1ccc(Cl)cc1N", "activation": "0.257% (inactive)"}, {"compound": "COC(=O)c1ccccc1CS(=O)(=O)NC(=O)Nc1nc(OC)cc(OC)n1", "activation": "0.0372% (inactive)"}]}]}
